This is an account of results in PubChem BioAssay.

Assay [1] deals with Albumin (Bos taurus) (UniProt P02769). The experiment in a line: compounds binding labelled BSA control protein – biochemical, small-molecule microarray, Alexa647 label, 635/667 nm fluorescence, artefact control for SMM control protein annotation, profiling panel (AID 1118).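 Also: score merges 667 nm emission intensity and signal-to-noise per printed compound spot.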 The following applies: BSA-A647 binding, fluorescence 635 nm, higher = more signal.
Assay [2] in a line: probe aXIP binding to arrayed compounds – biochemical, NeuroSMM set, 635/667 nm fluorescence, primary screen (AID 1119).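 Also: probe is the protein aXip251-270 applied at 1 µg/mL to compound-printed slides; binding of probe to printed compounds measured as 667 nm fluorescence plus signal to noise.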 The following applies: small-molecule microarray; higher = more signal, called active from +8 up or from −8 down unless noted.
Assay [3] can be described thus: probe aNOTCH3 binding on compound microarray – biochemical, small-molecule microarray, 635/667 nm fluorescence, primary screen (AID 1120).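 Also: probe is a biotin-tagged antibody raised against NOTCH3 rather than NOTCH3 protein; score merges spot fluorescence near 667 nm with spot signal to noise.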 Particulars: higher = more signal; small-molecule microarray, probe aNOTCH3, fluorescence unless noted.
Assay [4] in a line: probe aNOTCH2 binding on compound microarray – biochemical, small-molecule microarray, 635/667 nm fluorescence, primary screen (AID 1121).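 Also: score merges feature fluorescence read at 667 nm with its signal to noise.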 Particulars: higher = more signal; small-molecule microarray, probe aNOTCH2, fluorescence unless noted.
Assay [5] has as its target Carbonic anhydrase 2 (Homo sapiens) (UniProt P00918). Put plainly: compounds binding carbonic anhydrase 2 – biochemical, small-molecule microarray, Alexa647-labelled CAII, profiling panel (AID 1122). Particulars: CAII-A647 binding fluorescence, higher = more signal.
Assay [6] is described as follows: COS7 lysate on small-molecule microarray, probe aHis, 635 nm (AID 1123).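 Also: z-score combines 667nm fluorescence intensity with signal-to-noise per printed compound spot.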 The following applies: higher = more signal; small-molecule microarray, COS7 cell lysate, probe aHis, fluorescence unless noted.
Assay [7] is described as follows: probe aLAP1 signal on lysate-treated microarray – cell lysate, small-molecule microarray, COS7 lysate, primary screen (AID 1124).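 Also: lysate comes from COS7 cells expressing LAP1 and is applied at 0.3 µg/mL; score merges spot fluorescence near 667 nm with signal-to-noise over triplicate slides.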 Particulars: higher = more signal; small-molecule microarray, COS7 cell lysate, probe aLAP1, fluorescence unless noted.
For assay [8], the system named is Sam68 (KHDRBS1). The experiment in a line: compounds binding KHDRBS1 protein – biochemical, small-molecule microarray, 635 nm fluorescence, primary screen (AID 1125).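 Also: score merges 667 nm channel intensity with signal to noise over triplicate slides.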 The following applies: higher = more signal.
Assay [9] concerns Chordin-like protein 2 (CHRDL2). Put plainly: compounds binding chordin-like 2 – biochemical, small-molecule microarray, 635 nm fluorescence, primary screen (AID 1126).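 Also: printed compound slides probed with Chrdl2 protein at 4 µg/mL for 1 h at 4 C; score merges 667 nm emission intensity with signal to noise over three replicate slides.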 Particulars: fluorescence 635 nm, higher = more signal.
Assay [10] addresses Concanavalin-A (Canavalia ensiformis) (UniProt P02866). Put plainly: compounds binding concanavalin A lectin – biochemical, small-molecule microarray, Alexa647 label, 635 nm, artefact control for SMM control protein annotation, primary screen (AID 1127).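 Also: z combines 667 nm emission intensity with signal-to-noise across three replicate slides.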 Particulars: ConA-A647 binding fluorescence, higher = more signal.
Assay [11] is described as follows: compounds binding Alexa647 anti-His antibody – biochemical, small-molecule microarray, 635 nm fluorescence, artefact control for SMM control protein annotation, primary screen (AID 1128).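 Also: score merges feature fluorescence with signal-to-noise for each printed compound spot.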 Particulars: higher = more signal.
Assay [12] has as its system Human papillomavirus type 1a E7 protein (residues 1-88). Put plainly: HPV1a E7 small-molecule binders, primary screen, biochemical, small-molecule microarray, residues 1-88, 635 nm (AID 1129). The following applies: small-molecule microarray binding, fluorescence 635 nm; higher = more signal.
Assay [13] deals with Focal adhesion kinase 1 (Homo sapiens) (UniProt Q05397). The experiment in a line: PTK2 protein binding on printed compound slides – biochemical, small-molecule microarray, 635/667 nm fluorescence, BSA, DTT, primary screen (AID 1130).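 Also: composite of spot emission at 667 nm and signal to noise over triplicate slides.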 The following applies: 635 nm fluorescence, higher = more signal.
The subject of assay [14] is Fibrinogen (Alexa647-labelled). The experiment in a line: Alexa647-fibrinogen binding to printed small molecules – biochemical, small-molecule microarray, 635/667 nm fluorescence, artefact control for SMM control-protein annotation, profiling panel (AID 1131).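 Also: z-score merges 667 nm fluorescence with per-spot signal-to-noise over triplicate slides.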 The following applies: fibrinogen-A647 binding fluorescence, higher = more signal.
Assay [15] concerns the target Follistatin (Homo sapiens) (UniProt P19883). Put plainly: FST protein binding to printed compounds – biochemical, small-molecule microarray, 635/667 nm fluorescence, primary screen (AID 1132). The following applies: 635 nm fluorescence, higher = more signal.
For assay [16], the target named is Fibroblast growth factor 2 (Homo sapiens) (UniProt P09038). The experiment in a line: basic fibroblast growth factor binding to printed compounds – biochemical, small-molecule microarray, 635/667 nm fluorescence, primary screen (AID 1133). The following applies: FGF2, fluorescence 635/667, higher = more signal.
A short description of assay [17]: JC-1 mitochondrial potential readout, lung cancer cells – cell-based, A549, JC-1 fluorescence, basal, 24 h, 100 nL, profiling panel (AID 1138).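 Also: A549 lung adenocarcinoma cells under basal conditions with no added stimulus; test concentration not given here.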 Particulars: higher = more signal.
Assay [18] concerns Lefty1. Put plainly: Lefty1 protein binding to printed compounds – biochemical, small-molecule microarray, 635/667 nm fluorescence, primary screen (AID 1139). The following applies: fluorescence 635/667, higher = more signal.
Assay [19] has as its system wheat germ agglutinin (Triticum aestivum), Alexa647-labelled. The experiment in a line: Alexa647-WGA lectin binding to printed small molecules – biochemical, small-molecule microarray, 635/667 nm fluorescence, artefact control for SMM control-protein annotation, profiling panel (AID 1140).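 Also: score merges 667 nm feature emission with signal to noise over triplicate slides.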 The following applies: WGA-A647 binding, 635 nm fluorescence, higher = more signal.

The target in assay [20] is Luciferin 4-monooxygenase (Photinus pyralis) (UniProt P08659). Put plainly: inhibition of purified Photinus pyralis luciferase – biochemical, luminescence, purified enzyme, 2006 set, primary screen (AID 1141).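 Also: cell-free assay with purified firefly luciferase at 100 ng per well in PBS; test concentration not given here.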 Particulars: purified firefly luciferase, SteadyGlo luminescence, 30 min; higher = more signal, called active from +8 up or from −8 down unless noted.

Calls of active or inactive are those of the source.

Albumin (Bos taurus), sequence (P02769 whole entry, looked up): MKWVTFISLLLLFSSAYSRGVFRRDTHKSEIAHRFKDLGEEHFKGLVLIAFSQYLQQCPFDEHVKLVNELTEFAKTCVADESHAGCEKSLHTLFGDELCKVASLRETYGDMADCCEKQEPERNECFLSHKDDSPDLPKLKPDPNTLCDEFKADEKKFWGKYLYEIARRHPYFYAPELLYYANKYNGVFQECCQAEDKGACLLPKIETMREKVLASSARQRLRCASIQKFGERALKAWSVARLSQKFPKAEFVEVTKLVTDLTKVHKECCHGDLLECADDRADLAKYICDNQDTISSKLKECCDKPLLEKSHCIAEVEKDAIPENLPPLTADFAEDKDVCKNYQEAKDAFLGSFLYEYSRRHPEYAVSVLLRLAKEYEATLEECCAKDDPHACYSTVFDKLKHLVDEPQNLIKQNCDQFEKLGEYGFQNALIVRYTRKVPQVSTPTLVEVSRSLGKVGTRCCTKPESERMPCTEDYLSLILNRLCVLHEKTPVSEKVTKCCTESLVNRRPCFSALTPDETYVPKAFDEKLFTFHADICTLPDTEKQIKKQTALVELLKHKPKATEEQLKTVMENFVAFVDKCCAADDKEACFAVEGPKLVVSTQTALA
Luciferin 4-monooxygenase (Photinus pyralis), sequence (P08659 whole entry, looked up): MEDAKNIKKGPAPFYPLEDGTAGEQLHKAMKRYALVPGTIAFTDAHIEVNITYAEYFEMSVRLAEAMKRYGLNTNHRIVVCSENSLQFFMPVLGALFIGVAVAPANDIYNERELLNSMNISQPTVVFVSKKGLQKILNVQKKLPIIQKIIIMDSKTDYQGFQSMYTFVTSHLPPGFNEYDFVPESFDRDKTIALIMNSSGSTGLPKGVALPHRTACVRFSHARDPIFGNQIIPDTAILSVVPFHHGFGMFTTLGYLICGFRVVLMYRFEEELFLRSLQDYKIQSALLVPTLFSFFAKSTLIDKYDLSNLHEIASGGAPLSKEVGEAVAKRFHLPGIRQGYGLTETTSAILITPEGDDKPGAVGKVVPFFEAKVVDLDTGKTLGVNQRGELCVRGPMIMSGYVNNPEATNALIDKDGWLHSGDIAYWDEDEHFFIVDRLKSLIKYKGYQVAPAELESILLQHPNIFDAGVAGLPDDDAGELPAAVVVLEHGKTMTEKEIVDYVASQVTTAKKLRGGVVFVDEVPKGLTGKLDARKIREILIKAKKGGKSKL
Follistatin (Homo sapiens), sequence (P19883 whole entry, looked up): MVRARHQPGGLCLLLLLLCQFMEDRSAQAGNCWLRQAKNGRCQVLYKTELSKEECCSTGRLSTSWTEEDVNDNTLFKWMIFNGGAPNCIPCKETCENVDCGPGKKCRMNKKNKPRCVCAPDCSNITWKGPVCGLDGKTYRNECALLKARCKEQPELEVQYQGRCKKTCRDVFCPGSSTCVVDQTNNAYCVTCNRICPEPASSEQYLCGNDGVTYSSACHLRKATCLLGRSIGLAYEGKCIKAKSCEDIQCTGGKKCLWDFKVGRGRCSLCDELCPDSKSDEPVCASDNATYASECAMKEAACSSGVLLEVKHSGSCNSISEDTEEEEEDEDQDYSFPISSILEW
Focal adhesion kinase 1 (Homo sapiens), sequence (Q05397 whole entry, looked up): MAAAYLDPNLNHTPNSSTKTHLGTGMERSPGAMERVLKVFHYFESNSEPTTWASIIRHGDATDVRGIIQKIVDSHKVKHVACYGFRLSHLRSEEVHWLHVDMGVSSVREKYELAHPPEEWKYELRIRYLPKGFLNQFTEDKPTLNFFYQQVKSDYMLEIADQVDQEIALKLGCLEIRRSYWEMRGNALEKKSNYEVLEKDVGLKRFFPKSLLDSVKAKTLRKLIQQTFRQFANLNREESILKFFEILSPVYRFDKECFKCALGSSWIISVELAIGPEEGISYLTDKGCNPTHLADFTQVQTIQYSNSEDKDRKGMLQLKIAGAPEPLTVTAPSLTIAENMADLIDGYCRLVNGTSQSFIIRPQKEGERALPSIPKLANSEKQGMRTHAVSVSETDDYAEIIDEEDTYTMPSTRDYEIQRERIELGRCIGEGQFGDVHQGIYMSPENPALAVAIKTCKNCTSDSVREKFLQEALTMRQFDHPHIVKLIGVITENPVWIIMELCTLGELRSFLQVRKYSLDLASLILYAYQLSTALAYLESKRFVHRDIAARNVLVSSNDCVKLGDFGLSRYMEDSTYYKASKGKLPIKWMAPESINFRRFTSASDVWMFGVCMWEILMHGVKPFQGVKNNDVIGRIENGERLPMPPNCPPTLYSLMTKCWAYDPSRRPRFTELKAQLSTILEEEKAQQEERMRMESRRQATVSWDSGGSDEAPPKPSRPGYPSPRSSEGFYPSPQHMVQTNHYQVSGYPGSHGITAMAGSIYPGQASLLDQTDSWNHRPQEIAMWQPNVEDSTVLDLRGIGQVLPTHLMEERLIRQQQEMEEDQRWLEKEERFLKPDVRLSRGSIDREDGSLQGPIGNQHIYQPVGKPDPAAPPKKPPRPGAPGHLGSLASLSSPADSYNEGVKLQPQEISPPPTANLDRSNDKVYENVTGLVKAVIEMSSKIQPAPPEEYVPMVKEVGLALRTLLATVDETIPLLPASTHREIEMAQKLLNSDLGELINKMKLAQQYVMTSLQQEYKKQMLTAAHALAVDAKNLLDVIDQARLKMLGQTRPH
Fibroblast growth factor 2 (Homo sapiens), sequence (P09038 whole entry, looked up): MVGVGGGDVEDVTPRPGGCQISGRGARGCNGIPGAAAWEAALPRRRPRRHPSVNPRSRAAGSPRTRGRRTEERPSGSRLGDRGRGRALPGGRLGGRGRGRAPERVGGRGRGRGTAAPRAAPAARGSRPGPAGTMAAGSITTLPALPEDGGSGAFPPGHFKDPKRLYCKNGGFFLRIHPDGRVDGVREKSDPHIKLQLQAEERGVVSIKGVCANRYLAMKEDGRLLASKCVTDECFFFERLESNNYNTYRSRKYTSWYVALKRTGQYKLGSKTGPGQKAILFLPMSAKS
Concanavalin-A (Canavalia ensiformis), sequence (P02866 whole entry, looked up): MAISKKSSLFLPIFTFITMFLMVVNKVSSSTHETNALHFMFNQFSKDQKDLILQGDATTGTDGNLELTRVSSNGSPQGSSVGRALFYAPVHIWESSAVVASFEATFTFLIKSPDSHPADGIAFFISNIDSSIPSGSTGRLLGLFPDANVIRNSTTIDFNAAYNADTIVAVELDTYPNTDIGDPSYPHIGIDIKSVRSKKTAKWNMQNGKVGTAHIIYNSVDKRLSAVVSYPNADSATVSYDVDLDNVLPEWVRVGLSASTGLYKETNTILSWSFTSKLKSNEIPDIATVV

Regarding `COC(=O)[C@H]1[C@@H](O)[C@@]2(O)c3c(OC)cc(OC)cc3O[C@@]2(c2ccc(OC)cc2)[C@@H]1c1ccccc1`, the composite z-score in assay [1] was 0.0007; in assay [3], -0.101; in assay [4], -0.0439; in assay [5] it was -0.0268; in [6] it was 0.309; in [7], 0.413. Also, the composite z-score in assay [8] was 0.34; in assay [9], 0.671; in [10], 0.37; in assay [11], 0.287; in assay [12], 0.741; in [13], 0.153. The composite z-score stood at 0.323 in [14]; 0.53 in assay [15]; 0.4 in assay [16]; 0.614 in assay [18]; 0.0623 in [19]. Also, in assay [2], the composite Z-score is -0.619 (inactive). Also, the z-score in assay [17] is 0.862; in [20] it was -1.13 (inactive).

For `C[C@@H]1OC=C2[C@@H](O)[C@H]3O[C@H]3C(=O)[C@]23[C@H]1[C@H]1C2=C([C@@H](O)[C@H]4O[C@H]4C2=O)[C@@H]3O[C@@H]1C`, the composite z-score in assay [1] was -0.745; in [3] it was -0.063; in [4], -0.147; in assay [5] it was -0.355; in [6] it was -0.934; in assay [7] it was -0.266. Also, the composite z-score in [8] was -1.86; in assay [9] it was 0.584; in assay [10], -0.66; in assay [11], -0.317; in assay [12], -0.556; in [13], -0.171. The composite z-score in assay [14] was -0.559; in assay [15] it was 0.0982; in assay [16], 0.0979; in [18], 0.277; in assay [19], -0.351. Also, the composite Z-score in [2] is 0.278 (inactive). For the same compound, the results for the z-score in [17] and in assay [20] were 0.774 and -0.563 (inactive), respectively.

In the case of `COC(=O)C1(C)C=C2C(=C(C)C(=O)C2C)CN1` (stereo not given), the composite z-score in assay [1] was 0.395; in assay [3], -0.219; in assay [4], 0.0145; in [5], 0.917; in assay [6] it was 2.82; in assay [7], 1.46. In addition, the composite z-score in [8] was -0.326; in assay [9], -0.471; in assay [10], -2.16; in [11], 0.207; in assay [12] it was 0.111; in assay [13] it was 0.885. Also, the composite z-score is -1.52 in assay [14]; -0.0995 in assay [15]; -0.755 in assay [16]; -0.868 in assay [18]; -0.0605 in [19]. The composite Z-score in [2] is 0.727 (inactive). Moreover, the z-score was -1.82 in assay [17] and 2.34 (inactive) in [20].

Take `C=C(CC1(CNP(=O)(c2ccccc2)c2ccccc2)CC1)c1ccccc1`: the composite z-score is 0.44 in [1]; 0.179 in [3]; 0.0312 in assay [4]; 0.809 in assay [5]; 1.2 in assay [6]; 0.399 in assay [7]. Moreover, the composite z-score was -0.975 in assay [8]; -0.754 in [9]; -0.139 in [10]; 0.679 in assay [11]; 0.626 in [12]; 0.0728 in assay [13]. Further, the composite z-score is 0.126 in assay [14]; -0.274 in assay [15]; -0.639 in assay [16]; -0.742 in assay [18]; 0.11 in [19]. In addition, in assay [2], the composite Z-score was -0.0318 (inactive). Further, the z-score in assay [17] is 1.23; in assay [20], 2.19 (inactive).

`CCCc1cc2c(n1Cc1ccc(C)cc1)C(C)C1CN(C(=O)c3ccccc3)C(C)(C(=O)OC)C21` (stereo not given): the composite z-score came out at 0.864 in assay [1]; 0.773 in assay [3]; 1.03 in [4]; 0.803 in [5]; 2.02 in [6]; 1.45 in [7]. The composite z-score in assay [8] was 0.52; in assay [9], -0.809; in assay [10], 0.453; in [11] it was 2.14; in assay [12], 1.06; in [13], 1.29. The composite z-score in [14] was 0.889; in [15], 0.66; in [16], 0.578; in [18], -0.544; in [19] it was 0.833. In addition, the composite Z-score in assay [2] is 1.3 (inactive). The z-score in assay [17] is 1.14; in assay [20], -1.17 (inactive).
